Experimental data reported in PubChem BioAssay (NCI).
Compounds without any hit were thinned out: in the full panel of roughly 83,000, 20% have a hit.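 Single-concentration screen, 48 h exposure, 96-well plates. Endpoint: percent growth. Below 10 = active.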 A number with no mark means an inactive call. Calls of active or inactive are those of the source.

How the values were obtained:
Experiment in all cases: NCI-60 one-dose screen, 48 h (100 = growth as untreated, 0 = no growth, -100 = all killed)
Details in all cases: 10 µM unless noted
SR leukemia = tested on: SR leukemia
RPMI-8226 leukemia = tested on: RPMI-8226 leukemia
OVCAR-8 ovarian = tested on: OVCAR-8 ovarian
OVCAR-5 ovarian = tested on: OVCAR-5 ovarian
OVCAR-4 ovarian = tested on: OVCAR-4 ovarian
SK-OV-3 ovarian = tested on: SK-OV-3 ovarian
IGROV1 ovarian = tested on: IGROV1 ovarian
OVCAR-3 ovarian = tested on: OVCAR-3 ovarian
HS 578T breast = tested on: HS 578T breast
NCI/ADR-RES ovarian = tested on: NCI/ADR-RES ovarian

Row | Compound | growth (SR leukemia) | growth (RPMI-8226 leukemia) | growth (OVCAR-8 ovarian) | growth (OVCAR-5 ovarian) | growth (OVCAR-4 ovarian) | growth (SK-OV-3 ovarian) | growth (IGROV1 ovarian) | growth (OVCAR-3 ovarian) | growth (HS 578T breast) | growth (NCI/ADR-RES ovarian)
1 | NS(=O)(=O)c1ccc(CCNC(=O)CSc2ccc(-c3ccc(Br)cc3)nn2)cc1 | 55.9% | 40.1% | 64.6% | 94.9% | 49.3% | 73% | 72.1% | 91% | 73.1% | 102%
2 | O=C(c1ccccc1)c1ccc2nc(-c3cccc(Cl)c3)[nH]c2c1 | 117% | 114% | 103% | 107% | 114% | 99.9% | 113% | 116% | 108% | 104%
3 | CCOC(=O)c1ccc(Nc2nc(NN)nc(-c3ccc(F)cc3)c2C#N)cc1 | 72.4% | 103% | 112% | 99.5% | 98.3% | 116% | 109% | 103% | 100% | 110%
4 | Cn1cc(NC(=O)c2cc(NC(=O)c3ccc(C#Cc4ccccc4)cc3)cn2C)cc1C(=O)NCCCN1CCOCC1 | -34.3% (active) | -42.6% (active) | 38.9% | 83.2% | 63% | 83.2% | 66.8% | 46% | 95.9% | 90%
5 | COc1ccc(-c2c(Nn3cnnn3)no[n+]2[O-])cc1 | 38.7% | 42% | 46.4% | 85.6% | 53.4% | 91.1% | 19.8% | 46.5% | 50% | 54.9%
6 | Cn1cc(-c2cc3nc(-c4c[nH]c5ccc(Cl)cc45)cc(N)n3n2)c2ccccc21 | 5.34% (active) | -38.7% (active) | -64.7% (active) | -89.2% (active) | -67.4% (active) | -86.5% (active) | -53.1% (active) | -62.7% (active) | -27.1% (active) | -29.7% (active)
7 | O=C1CC(Sc2n[nH]c(-c3ccncc3)n2)C(=O)N1c1ccc(Br)cc1 (stereo not given) | 97.4% | 94.1% | 105% | 105% | 110% | 108% | 112% | 114% | 111% | 111%
8 | Cc1ccc(C(=O)NN2C(=O)/C(=C/C=C/c3ccc([N+](=O)[O-])o3)SC2=S)cc1 | 2.44% (active) | -1.56% (active) | -75.9% (active) | -94.9% (active) | -100% (active) | -78.1% (active) | -90.3% (active) | -97.3% (active) | -18.3% (active) | -48.8% (active)
9 | O=c1[nH]c(=O)c2c(-c3cc4ccccc4oc3=O)ccnc2[nH]1 | 71.8% | 95% | 61.6% | 111% | 88.3% | 71.2% | 79.4% | 98.9% | 70.4% | 86.9%
10 | Cc1occc1C(=O)NN1C(=O)/C(=C/C=C/c2ccc([N+](=O)[O-])o2)SC1=S | 5.76% (active) | -8.57% (active) | -53.9% (active) | -93.3% (active) | -85% (active) | 20.1% | -87.6% (active) | -100% (active) | 19.4% | -6.81% (active)
11 | COc1ccc2[nH]c(=O)c(CSc3nccc(-c4ccc(OC)c(OC)c4)n3)cc2c1 | 23.1% | 14.7% | 16% | 52.4% | 8.75% (active) | 55.8% | 49.8% | 41.9% | -7.63% (active) | 23.6%
12 | COC(=O)/C=C/c1cccc2c1C(=O)NC(C)(c1cc3cc4ccccc4cc3oc1=O)N2 (stereo not given) | 28% | 40.2% | 54.3% | 63.3% | 5.78% (active) | 95.6% | 65.2% | 32% | 29.5% | 35.2%
13 | CC(C)c1sc(NC(=O)c2cc(NC(=O)c3cc(NC(=O)c4cscn4)cn3C)cn2C)nc1C(=O)NCCCN(C)C | -8.69% (active) | 94.5% | 2.77% (active) | 10.5% | 18.7% | -14.5% (active) | 13.3% | 3.57% (active) | 23.3% | 103%
